# Assay results from PubChem BioAssay (EPA / NIEHS).
# Inconclusive results are not listed. Some compounds were tested as several samples or in several runs, with calls that do not always agree. Active and inactive are the calls of the source. The calls were made as follows: active = hit-call score of the fitted dose curve at least 0.9, where 1 is the maximum; inconclusive = response in the unintended direction; inactive = score below 0.9.
# Legend:
# [1] = ATG_XTT_Cytotoxicity: Cytotoxicity Assessment in the Attagene TRANS-FACTORIAL HepG2 Assay (AID 2283584)
# Outline: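 HepG2 cells transiently transfected with GAL4-UAS multiple reporter units, dosed 24 h; cytotoxicity read by XTT as loss of signal versus DMSO baseline.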
# [2] = TOX21_p53_BLA_p2_viability: Viability Assessment in the Tox21 HCT-116 p53 Agonism Beta-lactamase Assay, Phase 2 (AID 2283591);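 also: compound exposure lasted 16 h at 37 °C; actives lower the ATP signal meaning cytotoxicity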
# Outline: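 HCT116 p53-bla cells, 4000/well, dosed after 5 h plating (217-fold dilution of DMSO stocks) and incubated 16 h at 37C. Viability taken as cellular ATP by CellTiter-Glo luminescence after 30 min RT; signal loss marks cytotoxicity.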
# [3] = TOX21_p53_BLA_p3_viability: Viability Assessment in the Tox21 HCT-116 p53 Agonism Beta-lactamase Assay, Phase 3 (AID 2283593);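 also: cells exposed to compound for 16 h before reading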
# Outline: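 HCT116 cells, 4000/well, dosed 5 h after plating by pin transfer (217-fold dilution from DMSO stock) and incubated 16 h at 37C, 5% CO2. Viability read as ATP luminescence with CellTiter-Glo after 30 min at room temperature.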
# [4] = molecular target: Cellular tumor antigen p53 (Homo sapiens) (UniProt P04637); test: TOX21_p53_BLA_p3_ratio: Tox21 HCT-116 p53 Agonism Beta-lactamase Assay, Ratio, Phase 3 (AID 2283596)
# Outline: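 HCT116 p53-bla cells (4000/well) given compound in DMSO (217-fold dilution) after 5 h, incubated 16 h at 37C. CCF4-AM substrate 2 h at room temperature; 460/530 nm emission ratio, gain fitted against DMSO.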
# [5] = molecular target: Cellular tumor antigen p53 (Homo sapiens) (UniProt P04637); test: TOX21_p53_BLA_p5_ratio: Tox21 HCT-116 p53 Agonism Beta-lactamase Assay, Ratio, Phase 5 (AID 2283599)
# Outline: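 HCT-116 p53-bla cells (4000/well) plated 5 h, dosed with compound (217-fold DMSO dilution) for 16 h at 37 C; CCF4-AM substrate 2 h at room temperature. Activity is the 460/530 nm emission ratio (405 nm excitation), fitted in gain-of-signal direction versus DMSO.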
# [6] = molecular target: Cellular tumor antigen p53 (Homo sapiens) (UniProt P04637); test: TOX21_p53_BLA_p4_ratio: Tox21 HCT-116 p53 Agonism Beta-lactamase Assay, Ratio, Phase 4 (AID 2283601)
# Outline: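 HCT-116 p53 beta-lactamase reporter cells (4000/well) preincubated 5 h, then compound (217-fold dilution of DMSO stock) for 16 h at 37C. CCF4-AM substrate added 2 h at room temperature; 460/530 nm emission ratio fitted upward versus DMSO.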
# [7] = molecular target: Cellular tumor antigen p53 (Homo sapiens) (UniProt P04637); test: TOX21_p53_BLA_p2_ratio: Tox21 HCT-116 p53 Agonism Beta-lactamase Assay, Ratio, Phase 2 (AID 2283592)
# Outline: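 HCT-116 cells with p53-responsive beta-lactamase reporter, 4000 cells/well, preincubated 5 h, then compound in DMSO (217-fold dilution) for 16 h at 37C. CCF4-AM substrate 2 h at room temperature; 460/530 nm emission ratio fitted upward versus DMSO.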
# [8] = TOX21_p53_BLA_p5_viability: Viability Assessment in the Tox21 HCT-116 p53 Agonism Beta-lactamase Assay, Phase 5 (AID 2283600)
# Outline: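 HCT-116 p53 beta-lactamase reporter cells, 4000/well, were exposed to compound (pin transfer, 217-fold dilution) for 16 hours at 37C. Cellular ATP was read by CellTiter-Glo luminescence after 30 min at room temperature.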
# [9] = ACEA_AR_agonist_AUC_viability: ACEA Biosciences xCELLigence Real-Time Cell Analysis on Androgen Receptor Agonism for Viability (AID 2283775);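 as to AC50: viability read 80 hours after compound addition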
# Outline: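 Read-out is area under the impedance curve at 80 h post-dose in 22Rv1 cells, with DMSO as baseline and signal loss taken as reduced viability. Compounds ran in duplicate from 100 uM final.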
# [10] = TOX21_p53_BLA_p4_viability: Viability Assessment in the Tox21 HCT-116 p53 Agonism Beta-lactamase Assay, Phase 4 (AID 2283597);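 also: hits lower the luminescence signal meaning cytotoxicity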
# Outline: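 HCT-116 p53-bla cells, 4000/well, dosed after 5 h attachment and incubated 16 h at 37 °C, 5% CO2. Viability from CellTiter-Glo ATP luminescence after 30 min at room temperature, taken after the beta-lactamase read; loss of signal indicates cytotoxicity.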
# [11] = STM_H9_OrnCyssISnorm_ratio: Stemina devTOX quickPredict H9 human embryonic stem cell (hESC)-based Assay for Ornithine (ORN):Cystine (CYSS) Ratio (AID 2283714)
# Outline: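 Undifferentiated H9 hESCs exposed 72 h, media and compound replaced every 24 h; final 24-h conditioned media deproteinized and analysed by UPLC-HRMS against C13 spike-ins. Value is the internal-standard-normalized ORN/CYSS ratio versus 0.1% DMSO.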
# Sequence of Cellular tumor antigen p53 (Homo sapiens) (P04637 whole entry, looked up): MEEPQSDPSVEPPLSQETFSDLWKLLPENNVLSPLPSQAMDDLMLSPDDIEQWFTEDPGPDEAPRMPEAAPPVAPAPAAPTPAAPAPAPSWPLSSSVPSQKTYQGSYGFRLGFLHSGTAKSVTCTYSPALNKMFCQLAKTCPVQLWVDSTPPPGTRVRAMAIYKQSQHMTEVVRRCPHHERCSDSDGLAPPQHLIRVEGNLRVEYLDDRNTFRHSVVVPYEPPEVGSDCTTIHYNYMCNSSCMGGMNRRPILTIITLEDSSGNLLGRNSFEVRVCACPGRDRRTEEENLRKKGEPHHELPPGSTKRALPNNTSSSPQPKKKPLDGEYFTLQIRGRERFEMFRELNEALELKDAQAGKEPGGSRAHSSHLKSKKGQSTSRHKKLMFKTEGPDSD
structure (smiles),measurement,setting,value
C=C(C)C(=O)OCC(C)C,outcome,[1],inactive
same,outcome,[2],inactive
same,outcome,[3],inactive
same,outcome,[4],inactive
same,outcome,[5],inactive
same,outcome,[6],inactive
COc1cc(C)ccc1C(C)C,outcome,[1],inactive
same,outcome,[2],inactive
same,outcome,[7],inactive
same,outcome,[4],inactive
same,outcome,[8],inactive
same,outcome,[6],inactive
O=C1C(N(CO)C(=O)NCO)N(CO)C(=O)N1CO (configuration not stated),outcome,[1],inactive
same,outcome,[2],inactive
same,outcome,[7],inactive
same,outcome,[4],inactive
same,outcome,[8],inactive
same,outcome,[9],inactive
O=c1[nH]c(=O)c2[nH]c(=O)[nH]c2[nH]1,outcome,[1],inactive
same,outcome,[2],inactive
same,outcome,[7],inactive
same,outcome,[5],inactive
CCc1ccc2c(c1)C(=O)c1ccccc1C2=O,outcome,[1],inactive
same,outcome,[2],inactive
same,outcome,[3],inactive
same,outcome,[8],inactive
Cc1ccc([N+](=O)[O-])cc1S(=O)(=O)O,outcome,[1],inactive
same,outcome,[2],inactive
same,outcome,[7],inactive
same,outcome,[4],inactive
same,outcome,[8],inactive
same,outcome,[6],inactive
CCCCCC/C=C\CCCCCCCC(=O)O,outcome,[1],inactive
same,outcome,[2],inactive
same,AC50,[3],76.5 µM (active)
same,outcome,[4],inactive
same,outcome,[8],inactive
same,outcome,[6],inactive
CC(=O)OCC(=O)[C@@]12N=C(C)O[C@@H]1C[C@H]1[C@@H]3CCC4=CC(=O)C=C[C@]4(C)[C@H]3[C@@H](O)C[C@@]12C,outcome,[1],inactive
same,outcome,[2],inactive
same,outcome,[7],inactive
same,outcome,[10],inactive
same,outcome,[8],inactive
CC(C)(C)c1ccc(OC(=O)c2ccccc2O)cc1,outcome,[1],inactive
same,outcome,[2],inactive
same,outcome,[7],inactive
same,outcome,[10],inactive
same,outcome,[6],inactive
same,AC50,[9],0.106 µM (active)
CC(=O)c1ccc2c(c1)CCCC2,outcome,[1],inactive
same,outcome,[2],inactive
same,outcome,[3],inactive
same,outcome,[4],inactive
same,outcome,[6],inactive
Nc1ccc(N)c(Cl)c1,outcome,[1],inactive
same,outcome,[2],inactive
same,outcome,[3],inactive
same,AC50,[4],76.2 µM (active)
same,outcome,[10],inactive
same,AC50,[5],75.2 µM (active)
same,outcome,[5],inactive
same,outcome,[8],inactive
same,AC50,[6],72.1 µM (active)
same,outcome,[6],inactive
same,AC50,[11],13.5 µM (active)
NC(=O)N=NC(N)=O,outcome,[1],inactive
same,outcome,[2],inactive
same,outcome,[7],inactive
same,outcome,[10],inactive
same,outcome,[5],inactive
same,outcome,[8],inactive
same,outcome,[6],inactive
same,outcome,[9],inactive
C=C1C2CCC(C2)C1(C)C (configuration not stated),outcome,[1],inactive
same,outcome,[2],inactive
same,outcome,[3],inactive
same,outcome,[4],inactive
same,outcome,[10],inactive
same,outcome,[5],inactive
same,outcome,[8],inactive
same,outcome,[6],inactive
same,outcome,[9],inactive
c1ccc(CCCc2ccncc2)cc1,outcome,[1],inactive
same,outcome,[2],inactive
same,outcome,[7],inactive
same,outcome,[4],inactive
same,outcome,[8],inactive
same,outcome,[6],inactive
C=CC(=O)OCCC(=O)O,outcome,[1],inactive
same,outcome,[2],inactive
same,outcome,[7],inactive
same,outcome,[4],inactive
same,outcome,[6],inactive
CC(=O)Oc1ccc(C(C)=O)cc1,outcome,[1],inactive
same,outcome,[2],inactive
same,outcome,[3],inactive
same,outcome,[4],inactive
same,outcome,[5],inactive
same,outcome,[8],inactive
O=C1c2ccccc2C(=O)C1c1nc2ccccc2c(Br)c1O,outcome,[1],inactive
same,outcome,[2],inactive
same,outcome,[3],inactive
same,outcome,[10],inactive
same,outcome,[8],inactive
same,outcome,[6],inactive
CCCCC(CC)COC(=O)c1ccccc1O (configuration not stated),outcome,[1],inactive
same,outcome,[2],inactive
same,outcome,[3],inactive
same,outcome,[10],inactive
same,outcome,[8],inactive
same,outcome,[6],inactive
COC(=O)c1cc(Cl)ccc1[N+](=O)[O-],outcome,[1],inactive
same,outcome,[2],inactive
same,outcome,[7],inactive
same,outcome,[4],inactive
same,outcome,[6],inactive
OCCN(CCO)c1ccccc1,outcome,[1],inactive
same,outcome,[2],inactive
same,outcome,[3],inactive
same,outcome,[5],inactive
same,outcome,[8],inactive
C=C[Si](C)(C)O[Si](C)(C)C=C,outcome,[1],inactive
same,outcome,[2],inactive
same,outcome,[7],inactive
same,outcome,[4],inactive
same,outcome,[9],inactive
Cc1c(C)c([N+](=O)[O-])c(C(C)(C)C)c([N+](=O)[O-])c1C,outcome,[1],inactive
same,outcome,[2],inactive
same,outcome,[7],inactive
same,outcome,[10],inactive
same,outcome,[5],inactive
CCC(C)C=O (configuration not stated),outcome,[1],inactive
same,outcome,[2],inactive
same,outcome,[3],inactive
same,outcome,[4],inactive
same,outcome,[10],inactive
same,outcome,[5],inactive
same,outcome,[8],inactive
same,outcome,[6],inactive
CC(CC=O)c1ccccc1 (configuration not stated),outcome,[1],inactive
same,outcome,[2],inactive
same,outcome,[3],inactive
same,outcome,[4],inactive
same,outcome,[10],inactive
same,outcome,[8],inactive
N#CCc1ccc(Cl)cc1Cl,outcome,[1],inactive
same,outcome,[2],inactive
same,outcome,[10],inactive
CC(C)(C)C(=O)C=Cc1ccc(Cl)cc1,outcome,[1],inactive
same,outcome,[7],inactive
same,outcome,[3],inactive
same,outcome,[4],inactive
same,outcome,[10],inactive
same,outcome,[5],inactive
same,outcome,[6],inactive
C=CCCCCCCCCC(=O)OCCCC,outcome,[1],inactive
same,outcome,[7],inactive
same,outcome,[3],inactive
same,outcome,[4],inactive
same,outcome,[5],inactive
same,outcome,[8],inactive
CCOC(=O)c1ccccc1C(=C1C=C(Br)C(=O)C(Br)=C1)c1cc(Br)c(O)c(Br)c1,outcome,[1],inactive
same,AC50,[7],10.2 µM (active)
same,AC50,[4],10.4 µM (active)
same,AC50,[10],9.49 µM (active)
same,AC50,[5],15.2 µM (active)
same,outcome,[8],inactive
same,AC50,[11],3.9 µM (active)
CN(C)CCCN(C)C,outcome,[1],inactive
same,outcome,[2],inactive
same,outcome,[4],inactive
same,outcome,[5],inactive
same,outcome,[8],inactive
same,outcome,[6],inactive
CC(=O)Oc1ccc(C)cc1,outcome,[1],inactive
same,outcome,[2],inactive
same,outcome,[4],inactive
same,outcome,[5],inactive
same,outcome,[8],inactive
same,outcome,[6],inactive
CCC(CC)C(=O)O,outcome,[1],inactive
same,outcome,[7],inactive
same,outcome,[3],inactive
same,outcome,[8],inactive
CCCCOCCOC(=O)COc1nc(Cl)c(Cl)cc1Cl,outcome,[1],inactive
same,outcome,[7],inactive
same,outcome,[3],inactive
same,outcome,[4],inactive
same,outcome,[10],inactive
same,outcome,[8],inactive
same,outcome,[9],inactive
C=C(C)[C@@H]1CCC2=CCC[C@@H](C)[C@]2(C)C1,outcome,[1],inactive
same,outcome,[7],inactive
same,outcome,[3],inactive
same,outcome,[10],inactive
same,outcome,[5],inactive
same,outcome,[6],inactive
